Data taken from PubChem BioAssay (NCATS).
Records with an inconclusive call do not appear. The source made the active and inactive calls. The call rests on the fitted dose curve; in most records, active means well fitted curve in the direction sought with a large enough effect; inconclusive means small, poorly fitted or top-dose-only effect, or another doubt; inactive means no such curve, though single readings can be large; an effect the other way counts as inactive or inconclusive.

Tests used:
[1] = Cell Viability - LYMP2-023 (AID 975); conditions: LYMP2-023 lymphoblastoid cell viability; series mostly up to 92.2 µM;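 further: cellular ATP measured by luciferase luminescence as viability proxy; plate controls were DMSO only for no effect and 92 µM tetraoctylammonium bromide control for full effect; nearly all actives have a fitted effect of over 55% in size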
Procedure, shortened: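 2500 cells/well, 5 hr 37 C; cpd 24 hr 37 C; CellTiter-Glo, 30 min RT; luminescence. qHTS conc-response, Hill fit -> AC50. Pos ctrl tetraoctylammonium bromide.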

[2] = Cell Viability - LYMP2-025 (AID 976); conditions: LYMP2-025 lymphoblastoid cell viability; series mostly up to 92.2 µM;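 further: plate controls were DMSO only for no effect and tetraoctylammonium bromide control for full effect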
Procedure, shortened: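 Seed 2500 LYMP2-025 cells/well; 5 hr at 37 C; add compound; 24 hr at 37 C; add CellTiter-Glo; 30 min RT; read luminescence. AC50 from Hill-modelled concentration-response.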

[3] = Cell Viability - LYMP2-002 (AID 977); conditions: LYMP2-002 lymphoblastoid cell viability, qHTS; series mostly up to 92.2 µM;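 further: plate controls were DMSO only for no effect and 92 µM tetraoctylammonium bromide for full effect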
Procedure, shortened: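 Luminescent ATP readout (CellTiter-Glo, 30 min room temperature) after 24 h compound exposure at 37 C of a human lymphoblastoid line, 2500 cells/well. AC50 values derived by standard Hill fitting of qHTS concentration-response data.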

[4] = Cell Viability - LYMP2-006 (AID 978); conditions: LYMP2-006 lymphoblastoid cell viability, qHTS; series mostly up to 92.2 µM; further: on the % scale 0 is the no-effect control and ±100 the full control effect; nearly all actives have a fitted effect of over 60% in size
Procedure, shortened: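 Cells are seeded at 2500 per well and rested 5 hr at 37 C. Compounds are added across a concentration series for 24 hr at 37 C, after which ATP is quantified by luciferase luminescence.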

[5] = Cell Viability - LYMP2-007 (AID 979); conditions: LYMP2-007 lymphoblastoid cell viability; series mostly up to 92.2 µM;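 further: cells exposed to compound for 24 h before reading; 0% = DMSO only and the negative end = 92 µM tetraoctylammonium bromide; nearly all actives have a fitted effect of over 60% in size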
Procedure, shortened: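 Luminescent ATP signal (CellTiter-Glo) serves as the viability read-out after 24 hr compound treatment of lymphoblastoid cells in complete medium at 37 C. Concentration-response data were fitted to the Hill equation to give AC50 values.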

[6] = Cell Viability - LYMP2-008 (AID 980); conditions: LYMP2-008 lymphoblastoid cell viability, qHTS; series mostly up to 92.2 µM; further: on the % scale 0 is the no-effect control and ±100 the full control effect; nearly all actives have a fitted effect of over 60% in size
Procedure, shortened: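 qHTS, human lymphoblastoid line, 2500 cells/well; 5 hr preincubation, 24 hr compound, 37 C. CellTiter-Glo ATP luminescence. AC50 via Hill equation. Tetraoctylammonium bromide positive control.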

[7] = Cell Viability - LYMP2-010 (AID 981); conditions: LYMP2-010 lymphoblastoid cell viability, qHTS; series mostly up to 92.2 µM; further: on the % scale 0 is the no-effect control and ±100 the full control effect; nearly all actives have a fitted effect of over 55% in size
Procedure, shortened: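 Luminescent ATP signal (CellTiter-Glo) served as the viability read-out. Cells of the human lymphoblastoid line were treated with compound over a concentration range for 24 hours at 37 C, and AC50 values came from Hill-equation modeling.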

[8] = Cell Viability - LYMP2-012 (AID 982); conditions: LYMP2-012 lymphoblastoid cell viability qHTS; series mostly up to 92.2 µM;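 further: cellular ATP by luciferase luminescence where a drop means cytotoxicity; cells exposed to compound for one day before reading; 0% = DMSO only and full loss = 92 µM tetraoctylammonium bromide; nearly all actives have a fitted effect of over 55% in size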
[9] = Cell Viability - LYMP2-014 (AID 983); conditions: LYMP2-014 lymphoblastoid cells, viability qHTS; series mostly up to 92.2 µM;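 further: plate controls were DMSO only for no effect and 92 µM tetraoctylammonium bromide for full effect; nearly all actives have a fitted effect of over 50% in size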
Procedure, shortened: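 Luminescent ATP signal (CellTiter-Glo, 30 min at room temperature) serves as the viability read-out after 24 hr compound exposure at 37 C. Cells were seeded at 2500 per well and settled 5 hr beforehand.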

[10] = Cell Viability - LYMP2-016 (AID 984); conditions: LYMP2-016 lymphoblastoid cell viability, qHTS; series mostly up to 92.2 µM; further: on the % scale 0 is the no-effect control and ±100 the full control effect; nearly all actives have a fitted effect of over 55% in size
Procedure, shortened: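 Cells were seeded at 2500 per well and rested 5 hr before a 24 hr compound exposure at 37 C. Viability was then gauged as cellular ATP by luciferase luminescence, with AC50 values fitted to the Hill equation.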

[11] = Cell Viability - LYMP2-018 (AID 985); conditions: LYMP2-018 lymphoblastoid cells, viability (qHTS); series mostly up to 92.2 µM;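 further: plate controls were DMSO only for no effect and tetraoctylammonium bromide at 92 µM for full effect; nearly all actives have a fitted effect of over 50% in size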
Procedure, shortened: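 Luminescent ATP signal (CellTiter-Glo, read after 30 min at room temperature) reports viable cells after 24 hr compound treatment at 37 C. Concentration-response data were fitted to the standard Hill equation for AC50.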

[12] = Cell Viability - LYMP2-020 (AID 986); conditions: series mostly up to 92.2 µM
Procedure, shortened: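 Luminescent ATP signal (CellTiter-Glo, 30 min at room temperature) is the read-out after 24 h compound treatment of lymphoblastoid cells at 37 C. AC50 values come from Hill-equation fits across concentrations.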

[13] = Cell Viability - LYMP2-022 (AID 987); conditions: LYMP2-022 lymphoblastoid cell viability; series mostly up to 92.2 µM
Procedure, shortened: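 qHTS: human lymphoblastoid cells 2500/well; 5 hr 37 C; cpd added; 24 hr 37 C; CellTiter-Glo, 30 min RT; luminescence. AC50 via Hill fit; tetraoctylammonium bromide positive ctrl.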

[14] = Cell Viability - LYMP2-024 (AID 988); conditions: LYMP2-024 lymphoblastoid cell viability; series mostly up to 92.2 µM;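 further: plate controls were DMSO only for no effect and 92 µM tetraoctylammonium bromide for full effect; nearly all actives have a fitted effect of over 60% in size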
Procedure, shortened: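 Steps: seed 2500 cells/well, 5 hr 37 C; add compound, 24 hr 37 C; add CellTiter-Glo, 30 min room temperature; read luminescence. AC50 derived by Hill modelling of concentration-dependent ATP loss.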

[15] = Cell Viability - LYMP2-026 (AID 989); conditions: LYMP2-026 lymphoblastoid cell viability, qHTS; series mostly up to 92.2 µM; further: on the % scale 0 is the no-effect control and ±100 the full control effect; nearly all actives have a fitted effect of over 50% in size
Procedure, shortened: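 Luminescent ATP signal (CellTiter-Glo, 30 min room temperature) measures viable lymphoblastoid cells after 24 hr compound treatment at 37 C. Decreased ATP reflects acute toxicity; AC50 values come from Hill-equation modeling.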

[16] = Cell Viability - LYMP1-002 - Assay at 24 hr (AID 993); conditions: LYMP1-002 lymphoblastoid cells viability; series mostly up to 92.2 µM; further: on the % scale 0 is the no-effect control and ±100 the full control effect
Procedure, shortened: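 Cells plated 2500/well, 5 hr 37 C; compounds added, 24 hr 37 C; CellTiter-Glo added, 30 min RT; luminescence read. Tetraoctylammonium bromide positive control. Hill-equation AC50.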

[17] = Cell Viability - LYMP1-002 - Assay at 40 hr (AID 994); conditions: LYMP1-002 lymphoblastoid cell viability; series mostly up to 92.2 µM
Procedure, shortened: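 Luminescent ATP signal served as the viability readout, with decreases taken as toxicity. Cells were treated with compounds across a concentration range for 40 hours at 37 C, and AC50 values came from standard Hill modeling.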

[18] = molecular target: Rap guanine nucleotide exchange factor 3 (Homo sapiens) (UniProt O95398); assay: Confirmatory qHTS for antagonist of cAMP-regulated guanine nucleotide exchange factor 3 (EPAC1) (AID 1645880); conditions: EPAC1 Rap1B-BODIPY-GDP exchange, fluorescence; series mostly up to 115 µM
Chain of Rap guanine nucleotide exchange factor 3 (Homo sapiens) (O95398 whole entry, looked up): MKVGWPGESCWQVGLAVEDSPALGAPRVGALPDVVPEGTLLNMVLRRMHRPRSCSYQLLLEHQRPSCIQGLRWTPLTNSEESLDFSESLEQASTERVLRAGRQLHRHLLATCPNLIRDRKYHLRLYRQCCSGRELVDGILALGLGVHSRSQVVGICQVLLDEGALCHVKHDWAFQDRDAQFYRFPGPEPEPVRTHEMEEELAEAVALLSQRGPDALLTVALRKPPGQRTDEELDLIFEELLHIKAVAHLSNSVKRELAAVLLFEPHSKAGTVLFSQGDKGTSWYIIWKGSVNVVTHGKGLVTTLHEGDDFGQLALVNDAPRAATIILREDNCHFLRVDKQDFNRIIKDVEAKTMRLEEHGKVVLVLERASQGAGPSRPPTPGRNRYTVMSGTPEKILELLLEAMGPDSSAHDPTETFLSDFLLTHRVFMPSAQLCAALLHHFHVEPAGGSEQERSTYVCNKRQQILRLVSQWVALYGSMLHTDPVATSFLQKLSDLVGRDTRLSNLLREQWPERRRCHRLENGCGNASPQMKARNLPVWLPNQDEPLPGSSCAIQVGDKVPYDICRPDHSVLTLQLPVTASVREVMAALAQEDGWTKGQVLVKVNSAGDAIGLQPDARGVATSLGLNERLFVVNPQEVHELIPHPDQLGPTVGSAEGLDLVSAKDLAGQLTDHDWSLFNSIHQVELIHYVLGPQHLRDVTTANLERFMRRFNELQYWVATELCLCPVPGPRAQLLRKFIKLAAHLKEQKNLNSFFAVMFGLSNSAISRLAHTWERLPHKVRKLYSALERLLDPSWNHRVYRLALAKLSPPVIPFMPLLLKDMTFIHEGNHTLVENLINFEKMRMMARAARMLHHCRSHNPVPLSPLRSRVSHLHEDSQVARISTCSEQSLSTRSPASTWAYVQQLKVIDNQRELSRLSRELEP
Procedure, shortened: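 Nucleotide exchange uses 100 nM EPAC1, 250 nM RAP1B-BODIPY-GDP and 50 uM GDP, with compounds in a concentration-titration series. After 5 min at room temperature, fluorescence (480 nm ex/540 nm em) is read every 5 min for 30 min. Data are normalized to control ATA and DMSO.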

[19] = molecular target: Rap guanine nucleotide exchange factor 3 (Homo sapiens) (UniProt O95398); assay: Counterscreen qHTS for agonist of cAMP-regulated guanine nucleotide exchange factor 3 (EPAC1) (AID 1645889); conditions: EPAC1 Rap1B-BODIPY-GDP exchange, fluorescence; series mostly up to 154 µM; further: % of control where 0% means no effect; nearly all actives have a fitted effect of over 40% in size
Procedure, shortened: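 Measured: fluorescence of BODIPY-GDP bound to Rap1B, which falls as exchange proceeds. Conditions include 50 uM competing GDP, 5 and 30 min reads, and a later cAMP challenge for antagonist detection.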

CC(C)(c1cc(Br)c(O)c(Br)c1)c1cc(Br)c(O)c(Br)c1
inactive: outcome [1] | outcome [2] | outcome [3] | outcome [4] | outcome [5] | outcome [6] | outcome [7] | outcome [8] | outcome [9] | outcome [10] | outcome [11] | outcome [12] | outcome [13] | outcome [14] | outcome [15] | outcome [16] | outcome [17]

Cc1ccc(P(=O)(CSC(=N)N)c2ccc(C)cc2)cc1
inactive: Potency [18] | activation [19] -0.0561% [at 30.8 µM]
